Screening data: PubChem, several laboratories
A selection: hits, their analogues and other compounds. The true share with any hit is near 4.3%.
MITF TRPM1 inh = inhibitors of MITF-driven TRPM1 promoter in melanoma cells; hit rate 0.83% among 330,000; SK-MEL-5 TRPM1 promoter luciferase, 24 h; inhibition, % at 12.5 µM;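 active = mean inhibition across replicates of 60% or more, whatever share of single replicates reaches that level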
CF NFkB block = cystic fibrosis NF-kB activation inhibition; KKLEB NF-kB-GFP reporter, PAF-induced, GFP fluorescence overnight; inhibition, % at 5 µM; hit rate 0.86% among 360,000;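 active = at least 50% inhibition at 5 µM, scaled per plate between neutral and stimulator controls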;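 note: PAF is a Pseudomonas aeruginosa culture filtrate used as stimulus; plate controls were PAF-stimulated DMSO wells for no effect and unstimulated DMSO wells for full effect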
KKLEB tox = counter-screen for CF NF-kB inhibitors: cytotoxicity | KKLEB CF airway cells viability, ATPlite luminescence, overnight; active compounds read low; cells stimulated with P. aeruginosa culture filtrate | activity change (cytotoxicity), % at 5 µM | hit rate 0.36% among 360,000 | AID 602141;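 active = corrected activity change at or below -50% at 5 µM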
Peg3 prom inh-1 = inhibitors of Peg3 promoter | HeLa PEG-Prom luciferase reporter, luminescence, overnight | inhibition, % at 20 µM | hit rate 1.7% among 360,000 | AID 588405;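 active = inhibition of at least 50% at 20 µM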
CHOP inhibitor = CHOP inhibition in unfolded protein response; hit rate 3.8% among 220,000; CHO-K1 CHOP-promoter luciferase, tunicamycin-induced, 15-18 h; inhibition, % at 10 µM; AID 2732;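 active = compounds that reduced the stress-induced luciferase reporter signal by more than about 70% of percent inhibition, limit read from the data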;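 note: 0% = tunicamycin plus vehicle and 100% = wells without tunicamycin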
HIF-2a block = HIF-2a inhibition; inhibition, % at 18.8 µM; 786-0 RCC cells HIF-2a reporter, luciferase luminescence, overnight; hit rate 0.72% among 360,000;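 active = inhibition of the luminescence signal of 40% or more relative to plate controls, in a single-dose primary screen at 18.75 µM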
CHOP confirm = confirmation of CHOP induction inhibitors | shares compounds with CHOP inhibitor | CHO-CHOP promoter luciferase reporter, tunicamycin-induced, luminescence | inhibition, % at 10 µM | hit rate 45% among 2,100;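 active = mean of three repeat readings of reporter signal inhibition above a set limit, cut at about 70% in these data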;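 note: 0% = tunicamycin plus vehicle and 100% = wells lacking tunicamycin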
Peg3 prom inh-2 = Peg3 promoter inhibition confirmation. hit rate 84% among 1,300. shares compounds with Peg3 prom inh-1. inhibition, % at 20 µM. HeLa PEG-Prom luciferase reporter, luminescence, overnight;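 active = at 20 µM dose, 40% or more inhibition averaged across four replicates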
CF NFkB inh conf = CF NF-kB inhibition confirmation, single concentration; inhibition, % at 5 µM; KKLEB CF airway cells, PAF-induced NF-kB-GFP fluorescence, overnight; shares compounds with CF NFkB block; hit rate 64% among 1,300; AID 602472; in the data active = inhibition above about 40%;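 note: stimulus PAF is a Pseudomonas aeruginosa filtrate and not platelet activating factor; plate controls were DMSO wells with stimulus for no effect and unstimulated DMSO wells for full effect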
Mdm2 MdmX conf = confirmation of inhibitors of human Mdm2/MdmX interaction, set 2; shares compounds with HIF-2a block; SaOS-2 split-luciferase Mdm2/MdmX complementation, luminescence; inhibition, % at 8 µM; hit rate 99% among 740;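 active = mean inhibition of the luminescence signal across two replicates at or above 26 percent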
Target sequence (O15151 whole entry, looked up): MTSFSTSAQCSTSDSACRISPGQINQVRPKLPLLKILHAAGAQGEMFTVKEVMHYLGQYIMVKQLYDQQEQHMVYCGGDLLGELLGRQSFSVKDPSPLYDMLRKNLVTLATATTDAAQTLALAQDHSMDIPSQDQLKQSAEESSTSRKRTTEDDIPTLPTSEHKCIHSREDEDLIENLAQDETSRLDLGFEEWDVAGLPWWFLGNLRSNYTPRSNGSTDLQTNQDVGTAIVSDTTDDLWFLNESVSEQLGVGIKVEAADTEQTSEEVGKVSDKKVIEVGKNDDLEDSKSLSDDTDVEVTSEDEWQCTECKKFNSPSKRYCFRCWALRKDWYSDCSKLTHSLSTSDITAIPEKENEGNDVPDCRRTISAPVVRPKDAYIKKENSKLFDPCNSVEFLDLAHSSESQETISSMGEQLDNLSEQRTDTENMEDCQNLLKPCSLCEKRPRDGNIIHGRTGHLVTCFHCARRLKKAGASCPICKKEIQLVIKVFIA
Target sequence (Q00987 whole entry, looked up): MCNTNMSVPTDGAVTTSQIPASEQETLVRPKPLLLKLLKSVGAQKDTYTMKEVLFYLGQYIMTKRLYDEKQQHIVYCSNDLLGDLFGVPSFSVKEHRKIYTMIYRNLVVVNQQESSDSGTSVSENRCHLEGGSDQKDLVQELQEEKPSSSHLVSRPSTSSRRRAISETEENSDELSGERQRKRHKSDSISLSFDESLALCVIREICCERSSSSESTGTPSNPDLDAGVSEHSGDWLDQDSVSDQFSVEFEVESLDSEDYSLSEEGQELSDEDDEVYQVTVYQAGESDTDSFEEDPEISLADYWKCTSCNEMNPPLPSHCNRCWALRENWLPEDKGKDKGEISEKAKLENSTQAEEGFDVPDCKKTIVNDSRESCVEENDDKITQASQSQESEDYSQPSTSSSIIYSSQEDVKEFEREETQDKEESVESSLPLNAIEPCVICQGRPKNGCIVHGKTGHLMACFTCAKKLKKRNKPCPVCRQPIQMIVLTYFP
HIF-2a conf = confirmation of HIF-2a inhibitors. inhibition, % at 18.8 µM. hit rate 56% among 1,800. shares compounds with HIF-2a block. 786-0 RCC cells, HIF-2a luciferase reporter luminescence, overnight. AID 651580;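 active = mean inhibition across four replicates of at least 40 percent at the single tested concentration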
HIF-1a counter = HIF-1a inhibition counter-screen for HIF-2a hits. shares compounds with HIF-2a block. MiaPaCa-2 HIF-1a luciferase reporter, desferoxamine, overnight. inhibition, % at 18.8 µM. hit rate 72% among 1,800;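 active = mean inhibition of the reporter signal across four replicates at the single tested dose of 50% or more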
Active calls of the source: *; x = no result given.

SMILES | MITF TRPM1 inh | CF NFkB block | KKLEB tox | Peg3 prom inh-1 | CHOP inhibitor | HIF-2a block | CHOP confirm | HIF-2a conf | HIF-1a counter | others
C[C@H](CO)N1C[C@H](C)[C@@H](CN(C)C(=O)Nc2cccc(F)c2)Oc2ncc(Br)cc2C1=O | x | 27 | -13 | 0 | x | 8 | x | x | x
CCCNC(=O)Cn1c(=O)/c(=C/c2ccc(-c3ccc([N+](=O)[O-])cc3)o2)s/c1=C\C(=O)C(C)(C)C | 14 | -319 | -1 | 30 | x | 15 | x | x | x
Cc1cc(C)n(-c2nc(N(c3ccccc3)c3ccccc3)nc(-n3nc(C)cc3C)n2)n1 | 71* | 64* | -53* | 108* | 109* | -27 | 140* | x | x | Mdm2 MdmX conf=103*
CCCCNC(=O)C[C@@H]1C[C@@]2(C(=O)OC)CCCCC=C2N(Cc2ccc(Cl)cc2Cl)C1=O | x | x | x | x | x | -1 | x | x | x
Cn1c(=O)c([N+](=O)[O-])c(Cl)c2ccccc21 | 95* | 72* | -50* | 105* | 108* | 97* | 141* | 83* | 106*
O=C(C#Cc1ccccc1)c1cccc([N+](=O)[O-])c1 | 102* | 59* | -17 | 106* | 107* | 46* | -88 | 11 | 86*
Cc1cc(C)cc(N2C(=O)CC(Sc3nnnn3-c3ccccc3)C2=O)c1 (stereo not given) | 11 | 57* | -17 | 108* | 102* | -11 | 63 | x | x | CF NFkB inh conf=-1
CCOc1ccc(/C=C2\SC(=S)N(CCC(=O)Nc3ccccc3C(=O)O)C2=O)cc1 | -3 | 10 | 7 | -74 | x | -14 | x | x | x
CCOC(=O)c1c(C)oc2c1c(C(c1cccnc1)N1CCOCC1)c(O)c1ccccc12 (stereo not given) | -41 | 30 | -7 | -161 | 107* | 32 | -2 | x | x
O=C(NNc1nc2ccccc2s1)Nc1ccc(Cl)c(Cl)c1 | 12 | 8 | -19 | -10 | 106* | 40* | -67 | -28 | 48
CC1(C)Cc2c(sc3nc(SCC(=O)NCc4ccco4)n(-c4ccccc4)c(=O)c23)CS1 | -2 | 19 | -5 | 17 | 29 | 16 | x | x | x
Cc1nc([N+](=O)[O-])c(Br)n1Cc1ccc(Cl)c(Cl)c1 | 23 | 86* | -46 | 104* | 105* | 70* | 3 | 28 | 102*
CCCCC1=CC2=C(c3ccco3)C(=O)C(C)(OC(=O)c3ccc(OC)cc3)C(=O)C2=CN1Cc1ccc(OC)cc1 (stereo not given) | x | x | x | x | -2 | x | x | x | x
Cc1ccc(OCC(=O)Nc2cccc(S(=O)(=O)N3CCCCC3)c2)c([N+](=O)[O-])n1 | -6 | 4 | 7 | 22 | 16 | 18 | x | x | x
CCOC(=O)c1c(NC(C)=O)sc2c(OCC(O)CNC(C)(C)C)c(Br)ccc12 (stereo not given) | 72* | -28 | -23 | 108* | 105* | 20 | 62 | x | x | Peg3 prom inh-2=99*;Mdm2 MdmX conf=103*
Cc1ccc(S(=O)(=O)c2nc(S(C)(=O)=O)sc2N2CCC(C)CC2)cc1 | 13 | 44 | -13 | 46 | x | 13 | x | x | x
CN1C[C@H]2CON(C)[C@H]2C[C@H]1c1cccc(-c2ccccc2)c1 | -2 | -9 | 16 | 0 | x | -8 | x | x | x
Cc1c(C(=O)N2CCC(C)(C(=O)NS(=O)(=O)C3CC3)C2)oc2ccccc12 (stereo not given) | x | -24 | -2 | 9 | x | 8 | x | x | x
Cc1ccc(S(=O)(=O)/N=C(\Sc2ccccc2)c2ccccc2)cc1 | 45 | 1 | 3 | 56* | 107* | 43* | 46 | 56* | 49
COc1ccc(CCNC(=O)Nc2nc(C(N)Cc3ccccc3)cs2)cc1OC (stereo not given) | x | -8 | -2 | 17 | x | 12 | x | x | x
C[C@@H]1CN([C@@H](C)CO)S(=O)(=O)c2ccc(Br)cc2O[C@@H]1CN(C)C(=O)c1ccccn1 | x | 13 | 0 | -3 | x | 1 | x | x | x
O=C(O)c1nn(CCOc2cccc(Br)c2)c(=O)c2ccccc12 | 4 | 10 | -29 | -3 | x | 9 | x | x | x
CCCN1C=CC(=C2C(=O)c3ccccc3C2=O)C=C1 | 105* | -4 | -61* | 105* | 103* | 90* | 126* | x | x | Peg3 prom inh-2=94*;Mdm2 MdmX conf=99*
CC(C)(C)C(=O)Cn1ncc(Br)c(Br)c1=O | 93* | 78* | -41 | 97* | 104* | 94* | 85* | 93* | 105* | CF NFkB inh conf=38
BrC(=C\c1ccccc1)/C=N/n1cnnc1 | 83* | 58* | -10 | 111* | 106* | 61* | -22 | 23 | 97* | CF NFkB inh conf=-77
SMILES | MITF TRPM1 inh | CF NFkB block | KKLEB tox | Peg3 prom inh-1 | CHOP inhibitor | HIF-2a block | CHOP confirm | HIF-2a conf | HIF-1a counter | others
Cc1ccccc1NC(=O)/C=C/c1ccc([N+](=O)[O-])s1 | 92* | 66* | -59* | 107* | 102* | 86* | 79* | 68* | 104*
N#CC1=C(N)N2C(=C(C#N)C1c1ccc(Br)cc1)Nc1ccccc12 (stereo not given) | x | x | x | x | 106* | x | 94* | x | x | Mdm2 MdmX conf=101*
O=C(c1nnsc1S(=O)c1ccc(Cl)cc1)N1CCOCC1 (stereo not given) | 88* | 84* | -6 | 101* | 107* | 28 | 54 | x | x | CF NFkB inh conf=105*;Mdm2 MdmX conf=102*
O=C(CN1C(=O)/C(=C/c2cccc(Br)c2)SC1=S)Nc1cccnc1 | 1 | -13 | 2 | 3 | 1 | 0 | x | x | x
CCN1C/C(=C/c2ccc(OC)c(O)c2)C(=O)/C(=C/c2ccc(OC)c(O)c2)C1 | 21 | -31 | -24 | -7 | 100* | 5 | 97* | x | x | Mdm2 MdmX conf=53*
Cc1ccc(C)c(N2CCN(C(=O)CCc3nc(-c4ccccc4Cl)no3)CC2)c1 | 1 | 0 | -2 | 20 | x | -3 | x | x | x
CCc1nc(C)cn1S(=O)(=O)c1ccc([N+](=O)[O-])cc1 | -2 | -23 | 15 | 5 | 12 | 13 | x | x | x
Cc1nn(-c2ccccc2)c(Cl)c1CN(C(=O)CCl)c1ccc(Cl)cc1 | 91* | 91* | -97* | 103* | 109* | 96* | 140* | 99* | 106*
Cc1ccc(NC(=O)C2=C(c3ccccc3)S(=O)(=O)CCS2(=O)=O)cc1 | 95* | 96* | -72* | 109* | 109* | 81* | 69 | 81* | 102* | Mdm2 MdmX conf=103*
CN(c1ccccc1)c1ccc(/C=C/[N+](=O)[O-])cc1 | 92* | 65* | -9 | 103* | 110* | 92* | -96 | 85* | 105* | CF NFkB inh conf=-23
